Structures are written as SMILES. Inconclusive results are not listed. Active and inactive are the calls of the source. How the source made its calls, unless noted: active means hit-call score of the fitted dose curve at least 0.9, where 1 is the maximum; inactive means score below 0.9.

The nature of test [1]: Tanguay_ZF_120hpf_MUSC: Oregon State University Tanguay Lab 120 Hour Post-fertilization zebrafish Assay for Muscle Malformation (AID 2284401). The gist of the method:
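Scored as a binary brightfield endpoint at 120 hpf, fitted versus DMSO. Single dechorionated wild-type (Tropical 5D) zebrafish embryos per well, statically exposed at 28C from 6 hpf onward with final DMSO 0.64%.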

Test [2] can be described thus: UKN5_HCS_SBAD2_neurite_outgrowth: University of Konstanz (UKN) Leist Lab Neurite Outgrowth Assay in human iPSC-derived immature Dorsal Root Ganglia Neurons (UKN5) (AID 2284070). The note with it: actives raise or lower the signal. A digest of the protocol: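 Neurite outgrowth is quantified as calcein-AM-labelled neurite area in human iPSC-derived peripheral neurons treated for 24 h, starting 1 h after plating in medium with CHIR99021 (1.5 uM), SU5402 (5 uM) and DAPT (5 uM).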

A short description of test [3]: UKN2_HCS_IMR90_neural_migration: University of Konstanz (UKN) Leist Lab Neural Crest Cell Migration Assay in human induced IMR90 Pluripotent Stem Cells (UKN2) (AID 2284204). The note with it: actives raise or lower the signal. A digest of the protocol: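 Using a 96-well stopper format with PLO/laminin/fibronectin coating, neural crest cells from iPSC migrate in cytokine-supplemented N2-S medium; after 24 h, chemicals are applied for a further 24 h, then cells are imaged after dye staining.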

Test [4] in a line: IUF_NPC1b_proliferation_BrdU_72hr: Leibniz Research Institute for Environmental Medicine (IUF) 72-hour Neural Progenitor Cell Bromodeoxyuridine (BrdU) Proliferation Assay (NPC1b) (AID 2284207). The gist of the method:
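Neural progenitor spheres of human fetal origin are treated for three days; BrdU added for the last 16 h is quantified by luminescence ELISA, with DMSO as baseline and EGF/FGF omission as positive control.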

Test [5] can be described thus: IUF_NPC1a_proliferation_area_72hr: Leibniz Research Institute for Environmental Medicine (IUF) 72-hour Neural Progenitor Cell Proliferation Area Assay (NPC1a) (AID 2284208). The gist of the method: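 Single 0.25–0.35 mm human fetal neural progenitor spheres in proliferation medium with EGF and FGF, exposed 72 h from plating without renewal at 37C, pH 7.2-7.6. Sphere area growth measured by automated phase-contrast imaging, relative to DMSO.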

Test [6] is described as follows: UKN4_HCS_LUHMES_cell_viability: Viability Assessment in the University of Konstanz (UKN) Leist Lab Neurite Outgrowth Assay in human LUHMES cells (UKN4) (AID 2284232). A digest of the protocol: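 Measured in replated, 2-day-differentiated LUHMES cells treated 24 h; stained 30 min with H-33342 and calcein-AM before high-content imaging.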
Test [7] in a line: UKN2_HCS_IMR90_cell_viability: Viability Assessment in the University of Konstanz (UKN) Leist Lab Neural Crest Cell Migration Assay in human induced IMR90 Pluripotent Stem Cells (UKN2) (AID 2284233).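 Further: viability of neural crest cells differentiated from IMR90 iPSC measured by calcein-AM fluorescence imaging; cells exposed to compound for 24 h after a 24 h migration phase.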 The gist of the method: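 cMINC format, iPSC-derived neural crest (IMR90); 24 h migration (EGF/FGF, N2-S), then 24 h toxicant. Calcein-AM/H-33342 stain 30 min; fluorescence intensity by HCS; DMSO-normalised, bidirectional fitting.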

A short description of test [8]: IUF_NPC2c_oligodendrocyte_migration_120hr: Leibniz Research Institute for Environmental Medicine (IUF) 120-hour Neural Progenitor Cell Migration Assay for Oligodendrocyte Migration (NPC2c) (AID 2284297).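 Further: O4-positive oligodendrocyte migration distance divided by radial glia migration distance.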 The gist of the method: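 Human fetal neural progenitor spheres (0.3 mm) are plated on poly-D-lysine/laminin in N2 differentiation medium and exposed for 120 h, with half-medium renewal at day 3. Oligodendrocyte (O4+) migration distance comes from ICC imaging, normalised to radial glia migration.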

Test [9] in a line: IUF_NPC2a_radial_glia_migration_120hr: Leibniz Research Institute for Environmental Medicine (IUF) 120-hour Neural Progenitor Cell Migration Assay for Radial Glia Migration (NPC2a) (AID 2284298). The gist of the method:
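Human fetal-cortex neural progenitor spheres (0.3 mm) plated on poly-D-lysine/laminin in N2 differentiation medium, exposed 120 h at 37C with half-medium renewal at day 3. Radial glia migration distance (um) measured from Hoechst-stained nuclei images; DMSO baseline.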

Test [10] is described as follows: IUF_NPC2a_radial_glia_migration_72hr: Leibniz Research Institute for Environmental Medicine (IUF) 72-hour Neural Progenitor Cell Migration Assay for Radial Glia Migration (NPC2a) (AID 2284299). The gist of the method: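 Spheres of human primary neural progenitors migrate on poly-D-lysine/laminin under compound exposure at 37C, 5% CO2. The 72 h radial glia migration distance comes from brightfield images, measured manually.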

A short description of test [11]: IUF_NPC2b_neuronal_migration_120hr: Leibniz Research Institute for Environmental Medicine (IUF) 120-hour Neural Progenitor Cell Migration Assay for Neuron Migration (NPC2b) (AID 2284300). A digest of the protocol: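 0.3 mm hNPC spheres on poly-D-lysine/laminin in N2 differentiation medium exposed 120 h, half-medium refresh day 3; 7 concentrations, DMSO max 0.1%. Neuron (TUBB3) distance from sphere core by ICC imaging, normalised to radial glia migration.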

The nature of test [12]: IUF_NPC3_neuronal_differentiation_120hr: Leibniz Research Institute for Environmental Medicine (IUF) 120-hour Neuronal Differentiation Assay (NPC3) (AID 2284301). A digest of the protocol: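 Neuronal differentiation of primary human neural progenitors measured by high-content imaging: percent TUBB3+ of Hoechst+ nuclei within migrated area at 120 h, seven-point serial dilution plus solvent control, gain or loss relative to DMSO.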

A short description of test [13]: IUF_NPC4_neurite_length_120hr: Leibniz Research Institute for Environmental Medicine (IUF) 120-hour Neuronal Morphology Assay for Neurite Length (NPC4) (AID 2284302). A digest of the protocol: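 Neurons from differentiating human fetal neural progenitor spheres are scored for average neurite length after five days of compound exposure. Fitting uses DMSO as negative control.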

Test [14] can be described thus: IUF_NPC5_oligodendrocyte_differentiation_120hr: Leibniz Research Institute for Environmental Medicine (IUF) 120-hour Oligodendrocyte Differentiation Assay (NPC5) (AID 2284304; active means hit-call score of the fitted dose curve at least 0.9, where 1 is the maximum;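 further: primary human fetal neural progenitor spheres plated to migrate and differentiate; share of O4-positive cells among Hoechst nuclei found by CNN image analysis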). A digest of the protocol:
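Human fetal neural progenitor spheres (0.3 mm) plated on poly-D-lysine/laminin in N2 differentiation medium and exposed for 120 h at 7 concentrations, with half-medium renewal at day 3. O4-positive cells identified by CNN, expressed as percent of Hoechst nuclei.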

The nature of test [15]: IUF_NPC4_neurite_area_120hr: Leibniz Research Institute for Environmental Medicine (IUF) 120-hour Neuronal Morphology Assay for Neurite Area (NPC4) (AID 2284305; active means hit-call score of the fitted dose curve at least 0.9, where 1 is the maximum). A digest of the protocol:
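Endpoint at 120 h: automated imaging of TUBB3/Hoechst-stained differentiating human neural progenitor spheres, neurite area per neuron from skeletonization. DMSO solvent control, not above 0.1%, set the baseline; medium was half-replaced on day 3.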

A short description of test [16]: IUF_NPC2-5_cytotoxicity_72hr: Cytotoxicity Assessment at 72 hours in the Leibniz Research Institute for Environmental Medicine (IUF) Neural Progenitor Cell Migration and Differentiation Assay for Cytotoxicity (NPC2-5) (AID 2284306; active means hit-call score of the fitted dose curve at least 0.9, where 1 is the maximum;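 further: LDH release into supernatant measured by resorufin fluorescence marking membrane damage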). A digest of the protocol: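 Primary human neural progenitor spheres migrate and differentiate on laminin. Compound is present from the start of differentiation, with DMSO kept at or below 0.1%. At 72 h, supernatant LDH is quantified fluorometrically, with values fitted in the positive direction.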

Test [17] in a line: IUF_NPC2-5_cytotoxicity_120hr: Cytotoxicity Assessment at 120 hours in the Leibniz Research Institute for Environmental Medicine (IUF) Neural Progenitor Cell Migration and Differentiation Assay (NPC2-5) (AID 2284307; active means hit-call score of the fitted dose curve at least 0.9, where 1 is the maximum;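 further: LDH released into supernatant as membrane damage marker via resorufin fluorescence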). A digest of the protocol: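 Human fetal (GW 16-19) neural progenitor spheres (0.3 mm) plated on poly-D-lysine/laminin in N2 differentiation medium, exposed 120 h with half-medium renewal at day 3; 7 concentrations plus solvent control, DMSO ≤0.1%. LDH release in supernatant read by resorufin fluorescence.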

Test [18] in a line: IUF_NPC2-5_cell_number_120hr: Cell Number Assessment at 120 hours in the Leibniz Research Institute for Environmental Medicine (IUF) Neural Progenitor Cell Migration and Differentiation Assay (NPC2-5) (AID 2284308).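 Further: count of Hoechst-stained nuclei in migration zone around plated human neural progenitor spheres.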 A digest of the protocol:
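Human fetal neural progenitor spheres (0.3 mm) plated on poly-D-lysine/laminin in N2 differentiation medium, exposed five days across 7 concentrations with half-medium refresh at day 3. Hoechst-positive nuclei counted in migration area at 120 h, relative to DMSO.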

Test [19] can be described thus: IUF_NPC2-5_viability_120hr: Viability Assessment at 120 hours in the Leibniz Research Institute for Environmental Medicine (IUF) Neural Progenitor Cell Migration and Differentiation Assay (NPC2-5) (AID 2284312). A digest of the protocol:
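Human fetal (GW 16-19) neural progenitor spheres of 0.3 mm were plated on poly-D-lysine/laminin in N2 differentiation medium and exposed from day 0 for 120 h, with half-medium refresh at day 3. Viability was read as alamar blue resazurin-to-resorufin fluorescence against DMSO.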

A short description of test [20]: IUF_NPC1_cytotoxicity_72hr: Cytotoxicity Assessment at 72 hours in the Leibniz Research Institute for Environmental Medicine (IUF) Neural Progenitor Cell Proliferation Assay (NPC1) (AID 2284332; active means hit-call score of the fitted dose curve at least 0.9, where 1 is the maximum;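 further: rising LDH signal means more cytotoxicity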). The gist of the method: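 Readout is fluorescence from LDH-dependent resazurin conversion, sampled from culture medium after compound contact lasting 72 h. Each well holds one 0.25-0.35 mm human progenitor sphere kept at 37C, 5% CO2 with EGF and FGF.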

For the compound `O=C(O)CCC(F)(F)C(F)(F)C(F)(F)F`, the compound was classed as inactive in test [1].

For `C=C(C)C(=O)OCCC(F)(F)C(F)(F)C(F)(F)C(F)(F)C(F)(F)C(F)(F)F`, the result in test [1] was inactive.

In the case of `OCC(F)(F)C(F)(F)C(F)(F)C(F)(F)C(F)(F)C(F)(F)CO`, the result in test [1] was inactive.

In the case of `O=C1N[C@@H]2C(=C[C@H](O)[C@@H](O)[C@H]2O)c2cc3c(c(O)c21)OCO3`, the AC50 (as a rule, the midpoint of the concentration-response curve, whichever way the signal moves) was 32.7 nM (active) in [2]; 47 nM (active) in test [3]; 21.6 nM (active) in test [4]; 23.7 nM (active) in test [5]; 256 nM (active) in test [6]; 218 nM (active) in test [7]. The AC50 was 37 nM (active) in test [9]; 45 nM (active) in [10]; 11.1 nM (active) in test [12]; 14.8 nM (active) in test [13]; 12.1 nM (active) in [14]; 9.33 nM (active) in test [15]. The AC50 in test [17] was 13.1 nM (active); in test [18], 26.7 nM (active); in test [19] it was 24.2 nM (active). Moreover, the result in [8], in test [11], in test [16] and in test [20] was inactive.

In the case of `OCCCC(F)(F)C(F)(F)C(F)(F)C(F)(F)C(F)(F)C(F)(F)C(F)(F)F`, the outcome in test [1] was inactive.

The values are drawn from PubChem BioAssay (EPA / NIEHS).
